This is a sample that favours compounds with a hit; in the whole collection about 19% have one here.
TDP1 cell CPT = growth inhibition of DT40 Tdp1-/-;hTDP1 cells with camptothecin (screen for TDP1 inhibitors); chicken DT40 Tdp1-/-;hTDP1 cells + 20 nM CPT, ATP luminescence, 48 h; Potency, µM (titrated, usually from 46.2 µM), hits mostly inhibitors; hit rate 12% among 420,000; AID 686979; note: nearly all actives have a fitted effect of over 55% in size
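Chicken DT40 Tdp1-/- cells complemented with human TDP1, 400 cells/well, exposed to compounds plus 20 nM camptothecin for at least 48 h at 37 C; viability read as ATP content by CellTiter-Glo luminescence.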
HepG2 viability = kills HepG2 cells in TGF-b inhibitor counter-screen; HepG2 CAGA-GFP viability, ATP luminescence, 18 h; Potency, µM (doses to about 46.1 µM), usual class: cytotoxic; hit rate 0.76% among 410,000; AID 588856
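HepG2 CAGA-GFP cells (1000/well, DMEM with 1% FBS) received compound, then TGF-beta at 500 pg/mL final, and were incubated 18 hours at 37 degrees C. Viability was read by CellTiter-Glo luminescence. Media-only wells were set as complete cell-killing and DMSO as no toxicity.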
IL1B secr inh = inflammasome signaling inhibition, IL-1 beta readout; activity change, % at 57.5 µM; hit rate 4.7% among 360,000; AID 743279; THP-1 LPS/ATP IL-1B secretion, AlphaLISA, 16 h; active compounds read low; in the data active = activity change below about -50%; inconclusive = mostly about -30% to -49%
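THP-1 cells pretreated 1 hr with compounds (up to 57.5 uM final), then stimulated with LPS (250 ng/mL final) plus ATP (1.25 mM final); secreted IL-1B measured by AlphaLISA after 16 hr, decreased signal indicating inhibition.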
TDP1 inh = TDP1 (human) enzyme inhibition; Q9NUW8; recombinant TDP1, AlphaScreen DNA substrate cleavage; Potency, µM (highest dose often 130 µM), hits mostly inhibitors; hit rate 0.28% among 350,000; AID 485290; note: nearly all actives have a fitted effect of over 40% in size
Target sequence (Q9NUW8 whole entry, looked up): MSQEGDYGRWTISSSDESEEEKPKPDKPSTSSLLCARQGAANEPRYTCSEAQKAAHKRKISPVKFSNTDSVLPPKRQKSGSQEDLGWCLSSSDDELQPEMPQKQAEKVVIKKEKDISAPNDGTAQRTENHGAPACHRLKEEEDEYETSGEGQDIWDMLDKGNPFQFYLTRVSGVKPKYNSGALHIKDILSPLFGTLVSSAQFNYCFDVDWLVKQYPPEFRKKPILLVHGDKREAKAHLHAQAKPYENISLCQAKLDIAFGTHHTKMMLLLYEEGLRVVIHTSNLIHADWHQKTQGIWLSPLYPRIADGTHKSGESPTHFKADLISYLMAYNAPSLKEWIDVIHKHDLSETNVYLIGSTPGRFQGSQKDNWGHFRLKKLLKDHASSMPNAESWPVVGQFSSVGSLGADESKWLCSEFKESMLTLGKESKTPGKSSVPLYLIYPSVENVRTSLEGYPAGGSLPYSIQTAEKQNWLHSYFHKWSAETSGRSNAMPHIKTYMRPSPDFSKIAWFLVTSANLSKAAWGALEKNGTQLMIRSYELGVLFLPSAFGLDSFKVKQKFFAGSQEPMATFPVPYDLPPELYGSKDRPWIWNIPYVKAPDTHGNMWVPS
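E. coli-derived human Tdp1, 1 nM final. Cpd preinc 15 min RT; substrate 15 nM final, 5 min RT; AS bead mix 10 ug/ml final, 10 min RT. Signal loss = tyrosine-FITC cleavage. No-enzyme wells = max signal.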
TDP1 cell noCPT = qHTS for Inhibitors of human tyrosyl-DNA phosphodiesterase 1 (TDP1): qHTS in cells in absence of CPT; DT40 Tdp1-/- hTDP1 cells, no CPT, ATP luminescence, 48 h; hit rate 15% among 420,000; AID 686978, 2013; Potency, µM (series often up to 46.2 µM), most hits filed as inhibitors; note: nearly all actives have a fitted effect of over 55% in size
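Compound effects on proliferation are scored in DT40 Tdp1-/-;hTDP1 cells in the absence of CPT. ATP levels (CellTiter-Glo luminescence) are recorded after a ≥48 hr, 37 °C incubation.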
TGFb SMAD3 inh = blocks TGF-b signaling | hit rate 1.2% among 410,000 | Potency, µM (doses to about 46.1 µM), usual class: inhibitors | HepG2 CAGA-GFP TGF-b/SMAD3 reporter, GFP fluorescence, 18 h; TGF-beta stimulated, 500 pg/mL final; note: nearly all actives have a fitted effect of over 65% in size
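Read-out: total well GFP (ex488/em500-530) summed from mean per-cell fluorescence. Cells: HEPG2 CAGA-GFP, 1% FBS DMEM, 18 h at 37 degrees C with 500 pg/mL final TGF-beta. Unstimulated wells served as the full-inhibition control; stimulated DMSO wells = 0%.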
Large screens that a line does not name were inactive. Unless noted, calls come from the whole dose curve; as a rule, active = well fitted curve in the direction sought with a large enough effect; inconclusive = small, poorly fitted or top-dose-only effect, or another doubt; inactive = no such curve, though single readings can be large; an effect the other way counts as inactive or inconclusive.

CCOc1ccc(C(=O)Nc2ccc(-c3nc4ccccc4[nH]3)cc2)cc1[N+](=O)[O-]	TDP1 cell CPT 21µM, TDP1 cell noCPT 18µM (no result: TDP1 inh)
O=c1cc(/C=C/c2cccs2)[nH]c2ccccc12	TDP1 cell CPT 2.59µM, TDP1 cell noCPT 2.06µM
O=C(O)c1ccccc1SCCS(=O)(=O)c1ccc(Cl)cc1Cl	none (no result: TDP1 inh)
COc1ccc(OC)c(-c2nn(-c3ccccc3)cc2C(=O)NCC(c2ccco2)N2CCCC2)c1 (centres undefined)	TDP1 cell CPT inconclusive, TDP1 cell noCPT 21µM
CN1CCC(=NNC(=O)c2cn(-c3ccccc3)nc2-c2ccccc2)CC1	TDP1 cell noCPT inconclusive
COc1ccc(C2/C=C\CN(C(=O)C3CCCCC3)C(Cc3ccccc3)C(=O)N2Cc2ccc(F)cc2)cc1 (centres undefined)	none (no result: TDP1 cell CPT, IL1B secr inh, TDP1 cell noCPT)
Cn1c(=O)c2cc(NC(=O)Cc3ccccc3F)ccc2n1C/C=C/c1ccccc1	TDP1 cell CPT inconclusive, TDP1 cell noCPT inconclusive (no result: TDP1 inh)
CN(CC(=O)O)c1ccc(C=O)cc1	none (no result: IL1B secr inh, TDP1 inh)
COc1ccc(-c2ccc(CN3C(C(C)C)C(=O)N(Cc4cn(CC5CCCCC5)nn4)CCS3(=O)=O)cc2)cc1OC (centres undefined)	TDP1 cell CPT inconclusive, IL1B secr inh inconclusive, TDP1 cell noCPT 1.6µM (no result: TDP1 inh)
CC(C)(C)OC(=O)NCCc1nnc(SCC(=O)c2ccc(Cl)cc2)o1	TDP1 cell CPT 23.1µM, TDP1 cell noCPT inconclusive
CC1Cc2nc(SCC(=O)N3CCCc4ccccc43)n(C)c(=O)c2S1 (centres undefined)	TDP1 cell CPT inconclusive, TDP1 cell noCPT 13µM
COc1ccc(N=C2CCS(=O)(=O)c3sccc32)cc1	TDP1 cell CPT 9.2µM, TDP1 cell noCPT inconclusive
CC(C)(C)n1ncc2c(=O)n(Cc3ccccc3C(F)(F)F)cnc21	none (no result: TDP1 cell CPT, IL1B secr inh, TDP1 inh, TDP1 cell noCPT)
COc1cccc(/C=N/NC(=S)NC2CC3CC2C2C=CCC32)c1O (centres undefined)	TDP1 cell CPT inconclusive, TDP1 cell noCPT 29.1µM (no result: IL1B secr inh, TDP1 inh)
COc1c(C)cc(S(=O)(=O)NCc2ccccn2)c(C)c1C	none (no result: TDP1 inh)
Cc1cc(C)nc(N2CCC(C(=O)Nc3cccc(C(F)(F)F)c3)CC2)n1	TDP1 cell CPT inconclusive, TDP1 cell noCPT 23µM
NS(=O)(=O)c1ccc(NCc2cc(Cl)ccc2OCc2ccc(F)cc2)cc1	TDP1 cell CPT inconclusive, IL1B secr inh -56.7, TDP1 cell noCPT inconclusive, TGFb SMAD3 inh inconclusive
COc1ccc(OC)c(C(c2nnnn2CCc2ccccc2)N2CCN(c3ccccc3)CC2)c1 (centres undefined)	TDP1 cell CPT inconclusive, IL1B secr inh -85, TDP1 cell noCPT 35µM
CNCCCCCCCCSc1nc(C(C)C)ccc1C(=O)c1cccs1	TDP1 cell CPT 4.2µM, TDP1 cell noCPT 4.2µM (no result: HepG2 viability, IL1B secr inh, TGFb SMAD3 inh)
COc1ccc(C(=O)CN2CCN(CCN3C(=O)c4cccc5cccc(c45)C3=O)CC2)cc1	TDP1 cell CPT inconclusive, TDP1 cell noCPT 21µM, TGFb SMAD3 inh inconclusive (no result: TDP1 inh)
CCCCOC(=O)c1sc2nc(C)cc(C)c2c1N	TDP1 cell CPT inconclusive, IL1B secr inh inconclusive, TDP1 cell noCPT inconclusive
COc1ccc(NC(=S)NC(C)C(c2ccccc2)N2CCOCC2)cc1 (centres undefined)	TDP1 cell CPT inconclusive
Cc1c(C(=O)NCCN2CCOCC2)oc2ccc(Br)cc12	none (no result: TDP1 inh)
COc1ccc(C(=O)N/N=C(\Cc2ncc[nH]2)c2ccccc2)cc1	TDP1 cell CPT 5.2µM, TDP1 cell noCPT 2.9µM
COc1ccc(N(C(=O)c2ccc(OC)c(OC)c2)S(=O)(=O)c2ccc(Cl)cc2)cc1	TDP1 cell CPT 26µM, TDP1 cell noCPT 21µM (no result: IL1B secr inh)
CCn1c(C)nc2cc(C#N)ccc21	none
C=CCNC(=S)N/N=C/c1cn(-c2ccccc2)nc1-c1ccc(OC)cc1	TDP1 cell noCPT 9.2µM
COC(=O)c1sc2ncccc2c1OCc1ccc(Cl)cc1	none
Cc1nn(-c2ccccc2)c(C)c1/C=N/NC(=O)c1cc(-c2ccc(Cl)s2)[nH]n1	TDP1 cell CPT 4.61µM, TDP1 cell noCPT 4.11µM
Cc1ccc(C(=O)CSc2nc(C)cc(SCc3nnc(-c4ccccc4)o3)n2)cc1	none

Screening results: PubChem BioAssay, National Center for Advancing Translational Sciences (NCATS)
